Eleven compounds from ChEMBL document CHEMBL3988442, “University of Dundee, Small-Polar-MMV Screening Library” (2021) can be followed below.

Each structure is given as a SMILES string. For some of these results: Results with a measured potency or affinity are listed apart.

What all share (design): scale not given: direction of the effect not stated beside the values
The target of experiment [1] is Protein translocase subunit SecA (Escherichia coli (strain K12)) (UniProt P10408). The experiment is described as follows: Assay to Identify E. coli SecA ATPase Inhibitors. The class given is functional. As to conditions: 30 µM.
Sequence of Protein translocase subunit SecA (Escherichia coli (strain K12)) (P10408 whole entry): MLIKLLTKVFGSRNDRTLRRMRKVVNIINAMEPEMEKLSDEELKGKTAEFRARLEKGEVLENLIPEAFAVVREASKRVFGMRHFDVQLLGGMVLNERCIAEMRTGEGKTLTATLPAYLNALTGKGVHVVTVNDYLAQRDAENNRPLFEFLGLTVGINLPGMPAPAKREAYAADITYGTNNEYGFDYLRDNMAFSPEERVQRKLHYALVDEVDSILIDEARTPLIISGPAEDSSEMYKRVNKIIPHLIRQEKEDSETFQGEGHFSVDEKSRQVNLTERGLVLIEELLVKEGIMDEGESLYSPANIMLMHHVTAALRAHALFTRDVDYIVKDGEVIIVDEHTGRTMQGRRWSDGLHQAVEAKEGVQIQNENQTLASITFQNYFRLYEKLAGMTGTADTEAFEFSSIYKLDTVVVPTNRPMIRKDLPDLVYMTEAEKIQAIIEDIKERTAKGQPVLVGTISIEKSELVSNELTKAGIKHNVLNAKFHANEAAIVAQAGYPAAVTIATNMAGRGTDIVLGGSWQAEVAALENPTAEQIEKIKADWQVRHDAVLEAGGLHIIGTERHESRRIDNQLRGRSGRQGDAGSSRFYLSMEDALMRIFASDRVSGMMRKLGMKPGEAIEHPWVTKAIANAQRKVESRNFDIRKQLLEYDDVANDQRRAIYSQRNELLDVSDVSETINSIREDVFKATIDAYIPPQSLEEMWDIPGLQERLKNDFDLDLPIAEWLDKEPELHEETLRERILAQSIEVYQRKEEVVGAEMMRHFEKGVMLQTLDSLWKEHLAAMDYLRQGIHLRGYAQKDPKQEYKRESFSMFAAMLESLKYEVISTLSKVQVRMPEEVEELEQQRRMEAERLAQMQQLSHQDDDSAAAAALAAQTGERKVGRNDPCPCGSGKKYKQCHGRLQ
Experiment [2] concerns the target T1, Ubiquitin-activating enzyme e1, putative (Leishmania donovani (strain BPK282A1)) (UniProt E9BSI1).
T1 sequence (whole entry): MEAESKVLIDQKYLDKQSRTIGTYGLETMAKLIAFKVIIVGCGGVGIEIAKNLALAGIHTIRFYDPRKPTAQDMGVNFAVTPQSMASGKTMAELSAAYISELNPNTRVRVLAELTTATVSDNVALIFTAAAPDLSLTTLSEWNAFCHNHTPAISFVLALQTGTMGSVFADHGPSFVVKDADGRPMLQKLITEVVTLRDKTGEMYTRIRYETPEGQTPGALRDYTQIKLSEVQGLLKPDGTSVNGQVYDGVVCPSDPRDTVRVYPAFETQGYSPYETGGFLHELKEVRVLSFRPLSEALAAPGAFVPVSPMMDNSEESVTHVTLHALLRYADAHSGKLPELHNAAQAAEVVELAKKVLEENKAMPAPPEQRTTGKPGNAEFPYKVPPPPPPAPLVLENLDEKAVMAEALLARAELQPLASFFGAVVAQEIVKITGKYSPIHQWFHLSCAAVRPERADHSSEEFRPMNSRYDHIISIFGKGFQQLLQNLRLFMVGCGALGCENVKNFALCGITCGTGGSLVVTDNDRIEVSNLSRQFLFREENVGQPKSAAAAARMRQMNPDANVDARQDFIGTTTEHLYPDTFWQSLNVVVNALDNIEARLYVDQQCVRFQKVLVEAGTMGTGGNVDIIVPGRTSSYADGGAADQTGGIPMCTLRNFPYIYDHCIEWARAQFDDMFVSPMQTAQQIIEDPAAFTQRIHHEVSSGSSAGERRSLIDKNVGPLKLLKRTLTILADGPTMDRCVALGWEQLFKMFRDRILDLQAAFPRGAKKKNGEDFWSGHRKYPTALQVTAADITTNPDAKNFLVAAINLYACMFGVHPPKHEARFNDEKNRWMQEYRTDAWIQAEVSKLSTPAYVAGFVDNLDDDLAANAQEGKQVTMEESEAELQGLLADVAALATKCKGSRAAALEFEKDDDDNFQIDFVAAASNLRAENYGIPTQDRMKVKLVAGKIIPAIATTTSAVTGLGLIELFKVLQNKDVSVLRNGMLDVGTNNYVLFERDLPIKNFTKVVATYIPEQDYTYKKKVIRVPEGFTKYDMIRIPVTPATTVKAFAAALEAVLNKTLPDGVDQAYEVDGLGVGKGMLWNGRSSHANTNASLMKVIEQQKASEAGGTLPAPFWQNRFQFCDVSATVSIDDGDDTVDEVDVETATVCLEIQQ
The experiment is described as follows: Leishmania donovani Ubiquitin Activating Enzyme (LdE1). The class given is functional. Conditions: 30 µM.

Experiment [3] has as its target AMP-activated protein kinase, AMPK (Homo sapiens) (UniProt P54646+O43741+P54619+Q9UGJ0+Q9Y478+Q13131+Q9UGI9). The experiment is described as follows: AMP-dependent Kinase enzyme assay. An in vitro enzyme assay that detects ADP turnover that is directly proportional to AMPK activity. This uses naive AMPK that is activated during the assay with MK-8722. The class given is functional. Conditions: 30 µM.

The target of experiment [4] is Sialic acid-binding Ig-like lectin 9 (Homo sapiens) (UniProt Q9Y336). The experiment is described as follows: Hs-Siglec9 ALPHAscreen SOP 20170721. As to conditions: 10 µM. In general terms: Bead proximity is the source of the signal in Alpha formats.
Sequence of Sialic acid-binding Ig-like lectin 9 (Homo sapiens) (Q9Y336 whole entry): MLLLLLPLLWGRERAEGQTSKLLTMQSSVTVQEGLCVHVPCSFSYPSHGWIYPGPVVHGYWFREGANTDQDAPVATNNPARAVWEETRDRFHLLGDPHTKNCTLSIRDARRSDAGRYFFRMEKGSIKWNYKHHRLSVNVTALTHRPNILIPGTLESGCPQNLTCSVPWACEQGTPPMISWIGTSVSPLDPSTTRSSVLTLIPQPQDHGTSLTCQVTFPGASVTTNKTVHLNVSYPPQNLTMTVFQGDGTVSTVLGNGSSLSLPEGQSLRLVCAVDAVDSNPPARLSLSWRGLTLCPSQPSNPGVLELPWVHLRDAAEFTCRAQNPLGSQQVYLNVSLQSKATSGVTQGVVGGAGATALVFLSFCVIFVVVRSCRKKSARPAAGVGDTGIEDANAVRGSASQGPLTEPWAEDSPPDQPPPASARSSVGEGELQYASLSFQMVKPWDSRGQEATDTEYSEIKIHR
The test system of experiment [5] is Trypanosoma cruzi. The experiment in a line: Trypanosoma cruzi phosphomannomutase and mannose-1-phosphate guanylyltransferase assay. The class given is functional. As to conditions: 10 µM.
In experiment [6] the target is T2, Arginase-2, mitochondrial (Homo sapiens) (UniProt P78540).
T2 sequence (whole entry): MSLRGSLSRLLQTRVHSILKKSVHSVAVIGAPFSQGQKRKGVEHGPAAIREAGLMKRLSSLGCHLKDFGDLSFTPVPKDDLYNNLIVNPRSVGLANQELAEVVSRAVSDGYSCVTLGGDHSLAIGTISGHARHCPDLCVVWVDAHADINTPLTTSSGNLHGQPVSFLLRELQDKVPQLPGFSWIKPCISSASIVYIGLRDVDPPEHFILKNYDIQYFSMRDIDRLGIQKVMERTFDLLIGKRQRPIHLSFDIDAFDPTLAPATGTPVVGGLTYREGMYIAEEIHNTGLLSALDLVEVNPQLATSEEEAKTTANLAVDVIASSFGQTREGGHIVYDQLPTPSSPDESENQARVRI
The experiment in a line: in vitro enzyme assay to detect the production of urea directly proportional to the activity of Arginase II. Also: in the data most compounds retested in dose-response had high values. The class given is functional. Conditions: 33.3 µM.

Experiment [7] has as its target T3, Proteasome subunit beta (Trypanosoma cruzi) (UniProt O96673).
T3 sequence (whole entry): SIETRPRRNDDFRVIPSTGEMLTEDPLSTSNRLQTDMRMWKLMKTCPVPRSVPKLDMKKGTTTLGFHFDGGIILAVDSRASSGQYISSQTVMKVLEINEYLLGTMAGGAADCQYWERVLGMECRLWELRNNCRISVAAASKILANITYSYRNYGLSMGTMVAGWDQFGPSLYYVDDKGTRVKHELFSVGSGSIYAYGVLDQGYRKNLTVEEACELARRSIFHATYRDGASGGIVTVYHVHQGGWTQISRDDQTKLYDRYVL
The experiment is described as follows: Trypanosoma cruzi proteasome chymotrypsin-like activity (TcProtChymo) assay. Also: in the data most compounds retested in dose-response had high values. The class given is functional. Conditions: 9.37 µM.

For experiment [8], the species on record is Homo sapiens. The experiment in a line: To identify inhibition of the IFN signalling (Jak-Stat) pathway via expression of an eGFP reporter gene under the control of an IFN-stimulated response element (ISRE) containing MxA promoter. Conditions: 30 µM. The class given is functional.
Experiment [9] concerns the target T4, Tyrosyl-tRNA synthetase, putative (Trypanosoma cruzi (strain CL Brener)) (UniProt Q4DSP6).
T4 sequence (whole entry): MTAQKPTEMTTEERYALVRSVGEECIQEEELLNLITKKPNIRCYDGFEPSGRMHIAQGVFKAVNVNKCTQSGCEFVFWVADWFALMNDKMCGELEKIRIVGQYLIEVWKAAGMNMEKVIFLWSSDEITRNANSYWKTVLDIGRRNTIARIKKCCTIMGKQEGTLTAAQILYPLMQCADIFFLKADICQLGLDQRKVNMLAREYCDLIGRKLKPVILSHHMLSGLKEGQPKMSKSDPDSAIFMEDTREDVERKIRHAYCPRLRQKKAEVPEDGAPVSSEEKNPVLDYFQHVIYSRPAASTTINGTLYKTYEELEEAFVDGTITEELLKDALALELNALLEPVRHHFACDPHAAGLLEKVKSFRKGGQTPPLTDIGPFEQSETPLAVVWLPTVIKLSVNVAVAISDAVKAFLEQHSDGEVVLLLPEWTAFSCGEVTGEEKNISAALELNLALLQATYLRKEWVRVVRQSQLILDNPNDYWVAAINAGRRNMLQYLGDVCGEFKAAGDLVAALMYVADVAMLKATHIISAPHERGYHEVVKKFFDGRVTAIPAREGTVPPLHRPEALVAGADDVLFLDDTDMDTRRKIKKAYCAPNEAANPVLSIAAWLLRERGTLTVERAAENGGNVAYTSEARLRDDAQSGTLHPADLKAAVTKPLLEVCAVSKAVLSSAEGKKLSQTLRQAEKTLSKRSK
The experiment in a line: Trypanosoma cruzi tyrosyl tRNA synthetase (TcYRS) _High Tyrosine SOP. Also: in the data most compounds retested in dose-response had high values. The class given is functional. Conditions: 30 µM.

The target in experiment [10] is T4, Tyrosyl-tRNA synthetase, putative (Trypanosoma cruzi (strain CL Brener)). The experiment in a line: Trypanosoma cruzi tyrosyl tRNA synthetase (TcYRS) SOP. The class given is functional. As to conditions: 30 µM.
Experiment [11] addresses Chromo domain-containing protein 1 (Saccharomyces cerevisiae (strain ATCC 204508 / S288c) (Baker's yeast)) (UniProt P32657). The experiment in a line: ScCHD-1 Enzyme Inhibition Assay. Also: in the data most compounds retested in dose-response had high values. As to conditions: 30 µM. The class given is functional.

Sequence of Chromo domain-containing protein 1 (Saccharomyces cerevisiae (strain ATCC 204508 / S288c) (Baker's yeast)) (P32657 whole entry, the tested form may be a part): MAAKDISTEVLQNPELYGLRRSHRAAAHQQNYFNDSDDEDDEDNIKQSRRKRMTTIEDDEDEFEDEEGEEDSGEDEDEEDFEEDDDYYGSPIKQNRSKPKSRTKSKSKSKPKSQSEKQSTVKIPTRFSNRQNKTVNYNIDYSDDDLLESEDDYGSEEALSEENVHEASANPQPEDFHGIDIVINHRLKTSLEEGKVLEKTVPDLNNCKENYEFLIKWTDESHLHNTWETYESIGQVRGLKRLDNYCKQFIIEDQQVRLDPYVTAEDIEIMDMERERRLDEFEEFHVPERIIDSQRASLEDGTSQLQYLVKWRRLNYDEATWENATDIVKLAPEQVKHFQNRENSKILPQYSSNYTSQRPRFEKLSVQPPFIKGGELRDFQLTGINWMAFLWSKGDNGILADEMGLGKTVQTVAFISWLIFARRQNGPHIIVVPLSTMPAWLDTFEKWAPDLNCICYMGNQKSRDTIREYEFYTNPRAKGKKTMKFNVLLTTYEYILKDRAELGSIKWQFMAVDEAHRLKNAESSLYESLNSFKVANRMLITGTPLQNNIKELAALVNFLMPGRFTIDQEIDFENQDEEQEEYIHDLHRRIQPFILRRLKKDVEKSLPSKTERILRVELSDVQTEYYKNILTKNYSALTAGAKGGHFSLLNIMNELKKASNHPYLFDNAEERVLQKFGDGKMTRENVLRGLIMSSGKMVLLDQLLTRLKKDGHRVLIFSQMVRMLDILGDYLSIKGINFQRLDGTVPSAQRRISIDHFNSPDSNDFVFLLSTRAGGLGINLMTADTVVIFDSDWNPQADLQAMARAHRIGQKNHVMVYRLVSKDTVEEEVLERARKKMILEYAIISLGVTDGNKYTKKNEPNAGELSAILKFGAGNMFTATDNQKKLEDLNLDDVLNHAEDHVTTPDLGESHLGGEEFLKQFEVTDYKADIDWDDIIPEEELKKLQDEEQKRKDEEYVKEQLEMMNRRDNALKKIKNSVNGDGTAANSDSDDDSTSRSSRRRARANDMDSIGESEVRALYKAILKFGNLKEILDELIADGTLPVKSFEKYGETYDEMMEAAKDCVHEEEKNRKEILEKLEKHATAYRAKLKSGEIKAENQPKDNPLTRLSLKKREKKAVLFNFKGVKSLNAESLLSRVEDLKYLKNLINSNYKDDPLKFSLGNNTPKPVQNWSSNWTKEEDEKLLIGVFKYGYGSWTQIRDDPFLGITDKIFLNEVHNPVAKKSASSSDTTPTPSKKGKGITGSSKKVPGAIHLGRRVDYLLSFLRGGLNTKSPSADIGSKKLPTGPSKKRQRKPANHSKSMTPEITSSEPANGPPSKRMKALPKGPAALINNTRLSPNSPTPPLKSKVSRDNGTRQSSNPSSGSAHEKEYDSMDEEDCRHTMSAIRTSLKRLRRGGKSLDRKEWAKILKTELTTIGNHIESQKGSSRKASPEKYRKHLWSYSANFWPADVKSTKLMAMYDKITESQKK

`CCSc1cc(C(=O)NCc2ccccc2O)ccn1`: the Percent Effect in [1] is -5.37%; in [2], 0%; in [3], 5.33%; in [4] it was -0.329%; in [5], 7.05%; in experiment [6], -0.909%. For the same compound, the Percent Effect in [7] is 12.2%; in experiment [8], 44.3%; in experiment [9], 3.23%; in experiment [10], 5%; in [11], -5.04%.

Regarding `CCSCC(C)NCc1nncn1C1CCCCC1` (stereo unspecified), the Percent Effect in [1] was -0.842%; in [2], 6.94%; in experiment [3], -1.51%; in experiment [4], -1.31%; in [5] it was 2.23%; in [6], 0.883%. The Percent Effect was 16% in experiment [7]; -2.28% in [8]; 11.6% in [9]; 20.5% in [10]; -4.13% in experiment [11].

In the case of `COc1cccc(C(=O)N2CCCCC2CNC(N)=O)c1` (stereo unspecified), the Percent Effect in experiment [1] is -9.94%; in experiment [2] it was 5.26%; in [3], 4.5%; in [4] it was 4.83%; in [5], -4.58%; in [6], -3.6%. In addition, the Percent Effect came out at 0.0846% in experiment [7]; 1.79% in [8]; 3.45% in [9]; 6.17% in [10]; 0.323% in [11].

As for `Cc1ccsc1C(=O)NCCCn1nc2ccccn2c1=O`, the Percent Effect is -1.75% in experiment [1]; 16.2% in experiment [2]; -0.37% in experiment [3]; -0.759% in experiment [4]; -3.99% in [5]; 1.66% in experiment [6]. Besides, the Percent Effect in experiment [7] is 9.52%; in experiment [8] it was 20.9%; in [9], 5.94%; in [10], 18.3%; in [11], -8.98%.

As for `CCS(=O)(=O)N1CCO[C@H]2[C@H](OCCCn3cccn3)CC[C@@H]21`, the Percent Effect in [1] was -0.913%; in experiment [2], -2.67%; in [3], -2.06%; in experiment [4] it was -3.13%; in experiment [5], 3.48%; in experiment [6], -47.1%. The Percent Effect in experiment [7] was 5.3%; in experiment [8], -0.821%; in experiment [9] it was -4.17%; in experiment [10], 7.5%; in experiment [11] it was -1.55%.

As for `Cn1ccnc1CN1C[C@@H](CN2CCC(CO)CC2)[C@@H](CO)C1`, the Percent Effect in experiment [1] was -7.42%; in experiment [2], 5.41%; in [3], -7.54%; in [4] it was 7.63%; in [5], 6.37%; in experiment [6] it was -1.43%. Besides, the Percent Effect in [7] was 17.4%; in experiment [8], 7.57%; in [9], 1.59%; in [10], 14.6%; in experiment [11], -5.25%.

Turning to `CC(NC1(CNC(=O)CC(C)(C)C)CCOCC1)c1ccccc1` (stereo unspecified), the Percent Effect in [1] is -5.63%; in experiment [2], 8.11%; in experiment [3], 1.15%; in experiment [4] it was 15.6%; in [5], -0.684%; in experiment [6] it was 4.22%. Besides, the Percent Effect is 9.19% in [7]; -9.78% in [8]; 3.23% in [9]; 11.1% in experiment [10]; -2.98% in experiment [11].

As to `Cc1nn(C)c(C)c1C1CCCN1C(=O)CCc1cscn1` (stereo unspecified), the Percent Effect was -2.32% in experiment [1]; -5.26% in experiment [2]; -4.9% in experiment [3]; 0.0636% in experiment [4]; 0.467% in experiment [5]; 0.36% in experiment [6]. In addition, the Percent Effect in [7] is 6.18%; in [8], -8.57%; in [9], 1.48%; in experiment [10], 1.24%; in experiment [11], 2.83%.

As to `COc1ccccc1C(=O)N1CC(Cc2nccc3ccn(C)c23)C1`, the Percent Effect in [1] was -7.05%; in experiment [2] it was 17.6%; in experiment [3] it was 2.79%; in [4], 6.36%; in experiment [5] it was 4.15%; in [6] it was -2.09%. In addition, the Percent Effect in experiment [7] is 6.4%; in experiment [8], 13.2%; in experiment [9], 6.45%; in [10], 14.3%; in experiment [11], -16.6%.

For `Cc1cnn(CC2CCCCN2Cc2nnc(C3CC3)n2C)c1` (stereo unspecified), the Percent Effect is -1.18% in experiment [1]; -1.27% in [2]; 5% in experiment [3]; -0.259% in experiment [4]; 5.85% in experiment [5]; 0.215% in [6]. For the same compound, the Percent Effect in [7] was 8.75%; in experiment [8], -10.1%; in experiment [9], 3.12%; in experiment [10], 5.06%; in experiment [11], -2.78%.

For the compound `CCS(=O)(=O)N1CCC[C@]2(C(=O)N(C)C)CN(c3ncccn3)C[C@@H]2C1`, the Percent Effect in experiment [1] is 2.18%; in experiment [2] it was 10.7%; in experiment [3] it was 3.9%; in experiment [4], 3.64%; in [5] it was 0.193%; in [6] it was -53.9%. The Percent Effect is 7.52% in [7]; -10.8% in experiment [8]; 3.12% in experiment [9]; 22.5% in experiment [10]; -10.2% in experiment [11].
